# Reference: PubChem BioAssay AID504332 (National Center for Advancing Translational Sciences (NCATS), 2011)
# About 31,000 (8.9%) of roughly 350,000 compounds were called active. Another 15% or so got no clear call; they are omitted. Calls come from the whole dose curve; as a rule, active = well fitted inhibition curve with a large enough effect; inconclusive = small, poorly fitted or top-dose-only effect; inactive = no such curve, though single readings can be large or run the other way. The entries come from a sample that favours actives as a whole.
# Molecular target: Histone-lysine N-methyltransferase EHMT2 (Homo sapiens) (UniProt Q96KQ7)
# Assay: qHTS Assay for Inhibitors of Histone Lysine Methyltransferase G9a; note: nearly all actives have a fitted effect of over 75% in size
# Settings: G9a H3K9 monomethylation, AlphaScreen, 2 h; series mostly up to 59 µM; activity, negative = inhibition: at the top concentration
# In short: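 Quantitative HTS format: methyltransferase activity on a biotin-tagged H3K9 peptide is measured by AlphaScreen, using a rabbit anti-monomethyl-H3K9 antibody with streptavidin donor and anti-IgG acceptor beads. Final levels are 20 nM enzyme, 500 nM peptide, 20 uM SAM; 2 h RT.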
# % is set by controls: 0 for no effect and ±100 for the full control effect; potency is the fitted concentration of half-maximal effect.
# Histone-lysine N-methyltransferase EHMT2 (Homo sapiens), sequence (Q96KQ7 913-1193 limits assumed): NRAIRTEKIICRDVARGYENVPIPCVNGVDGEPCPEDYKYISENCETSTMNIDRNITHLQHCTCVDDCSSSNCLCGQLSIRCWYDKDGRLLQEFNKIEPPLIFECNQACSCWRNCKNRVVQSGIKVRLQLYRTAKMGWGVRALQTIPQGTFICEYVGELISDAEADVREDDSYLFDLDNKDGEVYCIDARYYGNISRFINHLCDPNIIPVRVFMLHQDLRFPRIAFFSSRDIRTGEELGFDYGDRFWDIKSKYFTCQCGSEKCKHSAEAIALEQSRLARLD
Structure (SMILES),"activity, negative = inhibition",Potency
Cc1ccc(Cl)cc1NC(=O)Cc1ccc(-n2c(C)nc3cccnc32)cc1,-30.9% (inactive),–
CC1CCC(NC(=O)CNC(=O)c2ccc3ccccc3c2)CC1 (stereo unspecified),5.09% [at 0.501 µM] (inactive),–
c1ccc(-n2nnnc2-c2cccnc2)cc1,-12.2% [at 102 µM] (inactive),–
Cc1cc(SCc2c(F)cccc2Cl)nc(=O)[nH]1,-5.25% [at 0.501 µM] (inactive),–
Cc1ccc(S(=O)(=O)N(C)C)cc1NC(=O)C(C)OC(=O)c1ccc2ccccc2n1 (stereo unspecified),10.5% [at 2.33 µM] (inactive),–
C=CCNC(=S)N/N=C/c1ccc(C)s1,72.7% [at 12.7 µM] (inactive),–
COc1ccc(CNC(=O)c2ccc3c(c2)nc2n3CCOC2)c(OC)c1,1.96% (inactive),–
O=C(OCC(=O)N1CCc2ccccc21)c1ccc([N+](=O)[O-])cc1,-12.4% [at 2.33 µM] (inactive),–
COc1ccc(CNC(=O)CN(c2ccc(OC)c(Cl)c2)S(=O)(=O)c2ccc(C)cc2)cc1,33.2% [at 102 µM] (inactive),–
CCOc1ccc(CNC(=O)c2cc(=O)[nH]c3ccc(S(=O)(=O)N4CCCCC4)cc23)cc1,1.87% (inactive),–
CCOC(=O)N1CCN(Cc2nc(N)nc(Nc3ccc(C)cc3)n2)CC1,-23.8% [at 2.33 µM] (inactive),–
Cc1ccc(CNS(=O)(=O)c2ccc(-c3cc(C(F)(F)F)on3)s2)cc1,-5.27% (inactive),–
COc1ccc(-c2nc3sc(CCNS(=O)(=O)c4ccc(F)c(C)c4)c(C)n3n2)cc1,8.56% (inactive),–
COc1ccc(CCN2C(=O)N(c3cccc(OC)c3)C(=O)C2CC(=O)Nc2ccccc2)cc1 (stereo unspecified),-26.4% (inactive),–
CCOC(=O)c1c(C)[nH]c(CCC(=O)Nc2ccc(OC)c(OC)c2)c1C,12% (inactive),–
COc1ccc(CCNC(=O)CCCCCNC(=O)N2CCn3c2nc2ccccc23)cc1OC,50.3% [at 102 µM] (inactive),–
COc1cccc(NC(=O)COC(=O)/C=C/c2ccco2)c1,13.7% [at 2.33 µM] (inactive),–
O=C(Nc1ccc(C(=O)OCc2cc(=O)n3nc(C4CC4)sc3n2)cc1)c1ccc(F)cc1,7.88% [at 12.7 µM] (inactive),–
O=C(NCc1ccncc1)c1cccc(NS(=O)(=O)c2ccc(F)c(F)c2)c1,-0.45% (inactive),–
CCOc1cc(N2CCOCC2)c(OCC)cc1NC(=O)c1ccc(C)s1,–,44.7 µM (active)
CC(Sc1nnc(COc2ccccc2)n1-c1ccccc1)C(=O)O (stereo unspecified),9.68% [at 0.501 µM] (inactive),–
CS(=O)(=O)N1CCc2cc(C(=O)Nc3ccccc3Br)ccc21,-11.2% [at 102 µM] (inactive),–
Cc1cc(C)c2c3c(sc2n1)C(c1ccccc1)C(C#N)=C(N)O3 (stereo unspecified),–,14.1 µM (active)
CCOc1ccc(CN2CCN(Cc3c[nH]c4ccccc34)CC2)cc1,25.4% [at 2.33 µM] (inactive),–

Structure (SMILES),"activity, negative = inhibition",Potency
O=C(Nc1ccc(N2CCCCC2)cc1)c1cc(S(=O)(=O)N2CCOCC2)ccc1F,–,17.8 µM (active)
O=C(COC(=O)c1ccccn1)NNC(=O)c1ccc([N+](=O)[O-])cc1,6.96% [at 102 µM] (inactive),–
COc1cc(NS(=O)(=O)c2cccs2)cc(OC)c1,14.3% (inactive),–
CC1(C)Oc2ccc3ccc(=O)oc3c2/C(=C/NCCO)C1=O,–,35.5 µM (active)
CCCCCCC(=O)N(O)C1CC(=O)N(c2ccccc2)C1=O (stereo unspecified),–,0.794 µM (active)
CCC(c1nnnn1Cc1ccccc1)N(Cc1cc2cc(OC)ccc2[nH]c1=O)CC1CCCO1 (stereo unspecified),-31.1% [at 12.7 µM] (inactive),–
CCCCCC(=O)Nc1ccc(C(=O)N/N=C/c2ccc([N+](=O)[O-])cc2)cc1,6.96% [at 102 µM] (inactive),–
CCCCNC(=O)Cn1nc(C)c(S(=O)(=O)N2CCOCC2)c1C,8.75% [at 12.7 µM] (inactive),–
CCOC(=O)c1c(-c2ccc(OC)cc2)oc2ccc(OCc3ccc(C(=O)OC)cc3)cc12,58.2% (inactive),–
COc1ccc2[nH]c(=O)c(-c3noc(-c4ccc(F)cc4)n3)cc2c1,-36.9% [at 12.7 µM] (inactive),–
COc1ccc(CCNC(=O)COC(=O)Cc2cccc(F)c2)cc1,5.11% [at 0.501 µM] (inactive),–
CC(CN1CCOCC1)OC(=O)c1ccc(C(C)(C)C)cc1 (stereo unspecified),6.26% [at 0.501 µM] (inactive),–
CN(CC(=O)Nc1ccc(Cl)cc1)CC(=O)Nc1cccc2ccccc12,-44.6% [at 12.7 µM] (inactive),–
S=c1[nH]nc(-c2ccc(Cl)cc2)n1CC1CCCO1 (stereo unspecified),–,7.94 µM (active)
CCCCOc1ccc(CSC(=N)N)cc1[N+](=O)[O-],7.15% [at 12.7 µM] (inactive),–
COc1cccc(OCc2nnc3n2N=C(c2ccccc2)C(CC(=O)O)S3)c1 (stereo unspecified),–,44.7 µM (active)
CC(C)N(C(=O)CSc1nnc(NC2CC2)s1)c1ccccc1,-6.53% [at 0.501 µM] (inactive),–
CCOC(=O)C(C)n1cnc2c(nnn2-c2ccc(F)cc2)c1=O (stereo unspecified),13.5% [at 102 µM] (inactive),–
Cc1csc(NC(=O)c2ccc(-c3ccc(Cl)cc3Cl)o2)n1,2.91% (inactive),–
O=C(O)CC/C(=C\c1cc2c(cc1Br)OCO2)c1nc2ccccc2s1,–,35.5 µM (active)
O=C1C=C(c2cc(C(F)(F)F)cc(C(F)(F)F)c2)C[C@@H](c2ccc3c(c2)OCO3)C1,10.2% [at 0.501 µM] (inactive),–
COc1ccccc1CN1CCN(C(c2ccccc2)c2ccccc2)CC1,–,10 µM (active)
Cn1cccc1Cc1nnc(SCC(=O)NCCc2ccccc2)n1-c1ccc(F)cc1,–,56.2 µM (active)
O=C(Nc1cccc([N+](=O)[O-])c1)N1CCc2ccccc2C1,2.67% [at 102 µM] (inactive),–

Structure (SMILES),"activity, negative = inhibition",Potency
CCOc1ccc(NC(=O)CN(C)C(=O)c2c(C)noc2C)cc1OCC,2.91% [at 102 µM] (inactive),–
Cc1cc([N+](=O)[O-])c(N2CCC[C@@H]2C(=O)O)c([N+](=O)[O-])c1,9.82% (inactive),–
OCC[C@H]1C[C@H](O)[C@@H](O)[C@]2(Cc3ccccc3CO2)O1,12.3% [at 2.33 µM] (inactive),–
CCc1cc(-c2nnc(SCC(=O)NC3CC3)n2C)cs1,87.8% [at 102 µM] (inactive),–
COc1ccc(S(=O)(=O)NCC(c2ccc(N(C)C)cc2)N2CCCC2)cc1 (stereo unspecified),0.776% [at 12.7 µM] (inactive),–
Cc1noc(NS(=O)(=O)c2ccc(N/C=C/C(=O)c3ccccc3)cc2)c1C,-38.3% [at 2.33 µM] (inactive),–
Cc1ccc(S(=O)(=O)CC(=O)Nc2sc(C)c(C)c2C(N)=O)cc1,-22.4% [at 0.501 µM] (inactive),–
COc1cc(C(=O)Nc2ccc(OCc3cc(=O)n4ccc(C)cc4n3)cc2)cc(OC)c1OC,0.891% (inactive),–
C/C(=N\NC(=O)COc1c(C)cccc1C)c1cccs1,26.6% [at 102 µM] (inactive),–
Cc1nc2ccccn2c(=O)c1NC(=O)c1cccs1,2.42% [at 102 µM] (inactive),–
N#C/C(=C\c1ccccc1F)c1nc2ccccc2c(=O)[nH]1,-20% (inactive),–
CC1Cc2cc(/C(O)=C3\C(=O)C(=O)N(CCN4CCOCC4)C3c3ccccc3F)ccc2O1 (stereo unspecified),10% (inactive),–
CCCCNC(=O)c1cn(CC)c2cc(N3CCN(C(=O)c4ccco4)CC3)c(F)cc2c1=O,-11.5% [at 102 µM] (inactive),–
CCCCSc1ncnc2c1sc1nc(N3CCOCC3)c3c(c12)CCCC3,-8.07% (inactive),–
O=C(CSc1ccc(-c2ccco2)nn1)Nc1cccc(F)c1,–,15.8 µM (active)
CCOC(=O)c1cccc(NC(=O)C2CCN(c3ncnc4c3nc3n4CCCCC3)CC2)c1,8.88% [at 102 µM] (inactive),–
COc1cc(C(=O)N(Cc2ccc(C(C)C)cc2)C2CCS(=O)(=O)C2)cc(OC)c1OC (stereo unspecified),2.53% (inactive),–
COc1ccc(-c2nc3ccccc3s2)cc1NC(=O)COc1ccccc1C,6.94% (inactive),–
Cc1ccccc1NC(=O)c1cc2c([nH]c1=O)CC(C)(C)CC2=O,10.3% (inactive),–
CC(CC(=O)Nc1cc(C(F)(F)F)ccc1Cl)c1ccccc1 (stereo unspecified),9.26% (inactive),–
Cc1cc(C(=O)OC(C)C(=O)NC2CCCCC2C)c(C)o1 (stereo unspecified),-2.74% [at 102 µM] (inactive),–
N#Cc1c(N)n(CCOC(=O)c2ccc(Cl)cc2)c2nc3ccccc3nc12,-6.78% (inactive),–
CC(NC(=O)c1cc2c(=O)n3ccccc3nc2n(C(C)C)c1=N)c1ccccc1 (stereo unspecified),5.1% (inactive),–
O=C(c1cc(-c2ccco2)nc2ccccc12)N(Cc1nnc(-c2ccc(Cl)cc2)o1)C1CC1,–,5.01 µM (active)

Structure (SMILES),"activity, negative = inhibition",Potency
Cc1ccc(S(=O)(=O)CCC(=O)Nc2nnc(CC(C)C)s2)cc1,8.95% [at 102 µM] (inactive),–
COc1cc(C(=O)Nn2c(O)c(C3=c4ccccc4=NC3=O)sc2=S)ccc1O,–,44.7 µM (active)
CC(Cc1ccccc1)C(=O)N(C)Cc1ccccc1 (stereo unspecified),-4.83% [at 102 µM] (inactive),–
Cc1ccccc1-c1nc(C#N)c(NCc2ccco2)o1,–,39.8 µM (active)
CC1CCCN(CC(=O)Nc2cc(Cl)ccc2Oc2ccccc2)C1 (stereo unspecified),-0.626% [at 102 µM] (inactive),–
CNS(=O)(=O)c1cccc(C(=O)OCC(=O)N2c3ccccc3NC(=O)C2(C)C)c1,10.5% [at 12.7 µM] (inactive),–
Cc1cc(C(C)(C)C)cc(C)c1N,-0.892% (inactive),–
O=[N+]([O-])c1ccc(NCCCN2CCOCC2)c(Cl)c1,20.5% [at 2.33 µM] (inactive),–
COc1cccc(C(=O)Nc2nnc(S(=O)(=O)N3CCCCC3)s2)c1,-15.3% [at 102 µM] (inactive),–
CCc1ccc(NC(=O)CCS(=O)(=O)c2cc3c(cc2Cl)NC(=O)CO3)cc1,-7.38% (inactive),–
Cc1ccc2c(=O)c(C(=O)c3cccc(Cl)c3)cn(CC(=O)NCc3ccccc3)c2n1,4.96% (inactive),–
COc1ccc(C2CC(c3cccs3)=NN2c2ccccc2)cc1 (stereo unspecified),400% [at 102 µM] (inactive),–
O=Cc1c(NCCCN2CCCC2=O)c2ccccc2[nH]c1=O,20.8% [at 102 µM] (inactive),–
Cc1ccc2c(c1)N(C(=O)Nc1ccc(Br)cc1F)CCO2,-22.5% (inactive),–
O=C(CCSCc1cccc(F)c1)NCc1ccccc1,-6.15% (inactive),–
CN(CCc1ccccn1)C(=O)c1ccc(OC2CCN(Cc3ccccn3)CC2)cc1,24.7% [at 0.501 µM] (inactive),–
O=C(CSc1nnc(-c2ccco2)n1CC1CCCO1)c1ccccc1 (stereo unspecified),–,50.1 µM (active)
CCOC(=O)c1c(-n2cnnn2)sc(C)c1C,–,8.91 µM (active)
CCOC(=O)c1c(C)[nH]c(C)c1S(=O)(=O)N1CCC(C(=O)Nc2ccc(C)c(Cl)c2)CC1,-2.96% (inactive),–
Cc1n[nH]c(=O)c2c(NC(=O)CSc3cc(Cl)ccc3Cl)oc(C)c12,18.3% [at 2.33 µM] (inactive),–
CN1C(=O)CC(c2ccccc2)C1=O (stereo unspecified),4.29% (inactive),–
O=[N+]([O-])c1ccccc1/C=N/n1c(COc2ccccc2)n[nH]c1=S,–,1 µM (active)
CC(C)OC(=O)c1c(NC(=O)c2ccco2)sc2c1CCCC2,-38.7% (inactive),–
CCOc1cccc2sc(N3CCN(C(=O)C4CC4)CC3)nc12,-15.9% (inactive),–
